High-throughput results as filed in PubChem BioAssay.
Sfp inh – qHTS Assay for Inhibitors of Bacillus subtilis Sfp phosphopantetheinyl transferase (PPTase). AID 1490, 2009. 4'-phosphopantetheinyl transferase ffp (Bacillus subtilis), Q9F4F7. Potency, µM, inactives show largest response in the series, negative = inhibition, actives largely listed as inhibitors. Biochemical Sfp PPTase activity, qHTS. 310,000 tested, 3.5% active;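 note: the enzyme is Sfp with the accession as filed and its product quenches rhodamine fluorescence; 0% = enzyme reaction without inhibitor and -100% = no enzyme wells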
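Buffer: 50 mM Hepes-Na pH 7.6, 10 mM MgCl2, 0.01% Nonidet P-40, 0.01% BSA. Enzyme 15 nM, pre-exposed to compound 15 min; substrates then added and fluorescence change tracked over 30 min.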
12-LOX inh – Primary qHTS assay for inhibitors of human arachidonate 12S-lipoxygenase (ALOX12): Round 2; purified 12hLO, xylenol orange hydroperoxide absorbance; Potency, µM (series often up to 108 µM), inactives show at the highest dose activity change, negative = inhibition, actives largely listed as inhibitors; 580,000 tested, 1.1% active; note: % is set by controls: 0 for no effect and ±100 for the full control effect
Target sequence (P18054 whole entry, looked up): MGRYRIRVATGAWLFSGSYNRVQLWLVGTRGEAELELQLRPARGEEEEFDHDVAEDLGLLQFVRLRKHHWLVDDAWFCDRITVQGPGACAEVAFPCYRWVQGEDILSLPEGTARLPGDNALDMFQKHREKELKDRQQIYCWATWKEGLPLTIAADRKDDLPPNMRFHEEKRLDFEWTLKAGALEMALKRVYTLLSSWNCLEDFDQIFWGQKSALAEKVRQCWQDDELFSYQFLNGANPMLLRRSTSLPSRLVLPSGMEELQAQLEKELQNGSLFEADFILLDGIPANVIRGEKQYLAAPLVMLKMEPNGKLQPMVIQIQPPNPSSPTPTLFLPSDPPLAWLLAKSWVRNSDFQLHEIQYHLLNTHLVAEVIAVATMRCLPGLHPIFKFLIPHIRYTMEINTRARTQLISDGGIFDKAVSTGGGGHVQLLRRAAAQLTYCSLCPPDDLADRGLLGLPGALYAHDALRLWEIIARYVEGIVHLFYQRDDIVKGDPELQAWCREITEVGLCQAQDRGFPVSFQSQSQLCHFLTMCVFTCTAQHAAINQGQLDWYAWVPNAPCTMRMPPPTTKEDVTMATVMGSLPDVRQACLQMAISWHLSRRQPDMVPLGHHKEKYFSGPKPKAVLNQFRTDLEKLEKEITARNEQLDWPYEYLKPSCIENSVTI
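Purified human 12hLO at 150 nM in 25 mM Hepes, 0.01% Triton X-100, pH 7.0, preincubated 15 min at room temperature with compound. Reaction started with 40 uM arachidonic acid, 30 min at room temperature. Hydroperoxide measured by Fe-xylenol orange, 573/405 nm absorbance ratio.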
GRP78 ERSR act – qHTS for Inducers of the Endoplasmic Reticulum Stress Response (ERSR) in Human Glioma: qHTS; U87-MG GRP78 promoter luciferase reporter, 16 h; Potency, µM, inactives show at the top dose activation, most hits filed as activators; 420,000 tested, 0.02% active; AID 602332, 2012; note: series mostly up to about 76 µM; % of control where 0% means no effect; nearly all actives have a fitted effect of over 35% in size
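ERSR induction read as luciferase luminescence (Bright-Glo, 10 min at room temperature) in stably transfected human U87-MG glioma cells exposed to compounds for 16 h, using GRP78 as sensor.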
G9a block – qHTS Assay for Inhibitors of Histone Lysine Methyltransferase G9a. Histone-lysine N-methyltransferase EHMT2 (Homo sapiens), Q96KQ7. G9a H3K9 monomethylation, AlphaScreen, 2 h. Potency, µM (doses to about 102 µM), for the others: at the highest dose activity, negative = inhibition, actives largely listed as inhibitors. 350,000 tested, 8.8% active. AID 504332, 2011; note: % is set by controls: 0 for no effect and ±100 for the full control effect; nearly all actives have a fitted effect of over 75% in size
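Signal arises when biotinylated H3K9 peptide, once monomethylated, bridges streptavidin donor and antibody-captured acceptor beads. Enzyme at 20 nM was preincubated 15 min with test compounds; peptide 500 nM and SAM 20 uM then reacted for 2 h.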
VDR inh – Inhibitors of the vitamin D receptor (VDR): qHTS | Potency, µM, without a hit: max response, negative = inhibition, usual class: inhibitors | VDR-SRC2-3 peptide fluorescence polarization, 2 h | 400,000 tested, 0.93% active; note: % is set by controls: 0 for no effect and ±100 for the full control effect
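Measured by FP: displacement of SRC2-3 coactivator peptide from VDR by library compounds, following a two-hour ambient incubation.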
Numbers without * were called inactive; ? = inconclusive; · = no result given; [ ] = remark or other dose. The sample as a whole holds a higher share of hits than the screen did. Calls come from the whole dose curve; as a rule, active = well fitted curve in the direction sought with a large enough effect; inconclusive = small, poorly fitted or top-dose-only effect, or another doubt; inactive = no such curve, though single readings can be large; an effect the other way counts as inactive or inconclusive. Potency is the fitted concentration of half-maximal effect.

SMILES	Sfp inh	12-LOX inh	GRP78 ERSR act	G9a block	VDR inh
CCc1ccc2[nH]c(=O)c(C(c3nnnn3CCOC)N3CCN(c4ccccc4F)CC3)cc2c1 (configuration not stated)	8.91µM*	?	-4.2%	?	0.8%
COC(=O)[C@@]1(C)[C@H]2C(=O)N(Cc3ccccc3)C(=O)[C@H]2[C@H]2CN=C(SCC(=O)c3ccccc3)N21	·	-1.0%	0.5%	·	20µM*
CCOC(=O)C1=C(C)Nc2nc(SCc3ccccc3)nn2C1c1cccs1 (configuration not stated)	·	10.9%	·	·	·
C=C1c2cc(C)ccc2NC(=O)N1c1ccc(C)cc1	13.3%	4.9%	2.0%	10µM*	-1.6%
O=C(CN1CCN(S(=O)(=O)c2ccc(Br)cc2)CC1)c1ccc(O)c(O)c1	79.4µM*	?	-4.1%	10µM*	1.7%
Cc1ccc(/C=C2/C(=O)c3ccc(C(=O)O)cc3C2=O)o1	12.6µM*	?	0.7%	·	1.3%
COc1ccc(S(=O)(=O)N2CCCCC2)cc1	0.3%	8.3%	1.0%	25.1%[59 µM]	11.4%
COc1ccc2[nH]c(=O)c(CN(C(=O)c3cccc(Cl)c3)c3ccccc3OC)cc2c1	·	?	-2.5%	14.1µM*	6.0%
CCOC(=O)c1cnc(SC2CCc3ccccc3C2=O)nc1N (configuration not stated)	56.2µM*	?	-1.4%	35.5µM*	9.7%
OC(C#CCN1CCCCC1)c1ccccc1 (configuration not stated)	2.2%	-8.5%	-3.1%	?	-0.1%
CCN1C(=O)C(NC(C)=O)c2cc(Br)ccc21 (configuration not stated)	0.9%	?	-3.0%	-22.0%[59 µM]	7.2%
CC[C@@H](NC(=O)[C@@H](Cc1ccccc1)NC(=O)CC[C@H]1O[C@@H](n2ccc(=O)[nH]c2=O)[C@H](O)[C@@H]1O)c1ccccc1	·	31.6µM*	-3.4%	·	·
CC1=Nn2c(nc3sc4c(c3c2=O)CCCC4)SC1	-9.5%	17.2%	1.5%	-28.1%[2.33 µM]	-20.1%
COC(=O)c1c(C)oc2c1cc(NS(=O)(=O)c1ccc(C(=O)O)cc1)c1ccccc12	-18.6%	4.1%[57.4 µM]	0.4%	35.5µM*	?
Cc1ccc(NC2CCCN(C(=O)CCC3=NNC(=O)CC3)C2)cc1C (configuration not stated)	0.9%	13.9%	-2.6%	·	-4.6%
COc1ccc(SN=C2C(C)=CC(=O)C=C2C)cc1	-10.6%	-15.9%	-0.1%	15.8µM*	10.4%
CCOc1cccc(-c2cc(C(=O)Nc3ccon3)c3ccccc3n2)c1	-5.0%	15.0%	-1.5%	20µM*	-1.8%
c1ccc(-c2noc(CN3CCN(c4ccccc4)CC3)n2)cc1	-12.0%	321.7%	1.5%	-8.5%	-15.0%
Cc1ccc(C)c(NC(=O)c2cccc[n+]2[O-])c1	·	13.3%	·	·	·
COCC(=O)N(Cc1cc2cc(OC)ccc2[nH]c1=O)c1ccccc1OC	0.1%	0.0%	-1.0%	-27.8%	-14.9%
Clc1ccc(-c2nc(CN3CCCC3c3ccsc3)co2)cc1 (configuration not stated)	·	-10.8%	·	·	·
COc1ccc(N2C(N)=C(C#N)C(c3cccnc3)C3=C2CC(C)(C)CC3=O)cc1 (configuration not stated)	11.0%	?	-4.0%	11.2µM*	-1.6%
CCOc1ccc(-n2cc(-c3ccccc3)c3c(NCC(OC)OC)ncnc32)cc1	·	10.8%	·	·	·
c1ccc(-c2cnc(C3CCCCC3)o2)cc1	·	-2.7%	2.2%	·	-23.8%
CCOc1ccc(NC(=O)c2nn(-c3ccccc3OC)c(=O)c3ccccc23)cc1	·	5.0%	·	·	·
SMILES	Sfp inh	12-LOX inh	GRP78 ERSR act	G9a block	VDR inh
O=C1Nc2ccc(Br)cc2/C1=C/C1CC=CCC1 (configuration not stated)	9.5%	?	19.0%	11.0%[59 µM]	70.8µM*
C#CCOc1c(Br)cc(/C=C2/C(=O)ON=C2C)cc1OCC	-68.1%	11.2µM*	-1.7%	44.7µM*	?
Cc1ccsc1C(=O)N1CCC2(CC1)NC(=O)N(c1ccccc1)N2	·	7.08µM*	·	·	·
O=C(CC1C(=O)NCCN1Cc1ccccc1C(F)(F)F)NC1CCCCCC1 (configuration not stated)	-4.4%	-3.0%	-2.1%	44.7µM*	-26.1%
O=C(NC(=S)NCCc1ccccc1)c1ccco1	2.0%	-17.1%	8.0%	7.4%	2.9%
CC(=O)N(C)C1=C(O)c2ccccc2C(=O)C1=O	2.1%	0.0%	1.2%	79.4µM*	?
CC(C)(C)N(Cc1ccccc1)C(=O)COC(=O)C1CCN(c2ccc(C(F)(F)F)cn2)CC1	·	?	-3.6%	?	-27.5%
COC(=O)c1ccc([C@@H]2Nc3c(cccc3C(F)(F)F)[C@@H]3C=CC[C@@H]32)cc1	·	-8.9%	-6.5%	46.5%[59 µM]	-4.2%
COc1ccc(S(=O)(=O)N2CCN(CC(=O)Nc3cc(Cl)ccc3Cl)CC2)cc1	·	39.0%	-4.1%	14.2%[12.7 µM]	-8.5%
CCc1ccccc1NC(=O)c1ccc2c(O)c(S(=O)(=O)c3ccc(OC)cc3)c(=O)[nH]c2c1	23.5%	25.3%	-2.3%	-0.6%[59 µM]	?
O=C(/C=C/c1cccs1)NCc1cccs1	·	58.6%	-0.5%	·	-26.6%
Cc1nnc(NC(=O)C2c3ccccc3C(=O)N(CC(C)C)C23CCCCC3)s1 (configuration not stated)	·	4.6%	·	·	·
CC(C)(C)c1ccc(-c2nnc3sc(-c4ccncc4)nn23)cc1	-25.7%	-12.7%	1.8%	2.51µM*	-10.0%
COc1ccc(N=Cc2ccc(-c3ccccc3)o2)cc1	4.4%	0.0%	2.2%	?	-3.7%
CCN1CCC2(CC1)C(C#N)=C(N)Oc1c2sc2nc(C)cc(C)c12	50.1µM*	?	1.1%	?	1.5%
CCCc1cc(-c2n[nH]c(=S)n2C(C)c2ccccc2)cs1 (configuration not stated)	13.7%	?	2.2%	?	-17.9%
CCOC(=O)c1cc(S(=O)(=O)N2CCN(c3ccccc3OC)CC2)[nH]n1	·	-23.6%	-1.5%	28.2µM*	0.2%
COc1cccc(N=Nc2c(C)[nH]n(-c3ccccc3)c2=O)c1	-16.7%	-5.5%	2.9%	7.94µM*	-7.9%
O=C(N/N=C/c1ccncc1)c1cccc(S(=O)(=O)Nc2ccc(Cl)cc2)c1	56.2µM*	-4.5%	-4.8%	-32.9%[59 µM]	-1.0%
CCc1ccc2c(c1)C(NC(C)=O)C(=O)N2CC (configuration not stated)	56.2µM*	0.2%	-6.0%	?	-1.6%
Cc1cc(O)c(C=Nc2ccc(N3CCOCC3)cc2)c(C)c1Cl	-13.3%	?	-4.0%	8.91µM*	-7.8%
CCOc1ccccc1/C=C(/C#N)C(N)=O	5.2%	0.0%	-4.2%	7.8%	-6.1%
CCOc1ccc(NC(=O)Cn2ncn3nc(-c4cc(C)ccc4C)cc3c2=O)cc1	·	-1.7%	·	·	·
CN1C(=O)C(=O)/C(=C(/O)c2ccc(Br)cc2)C1c1ccc(Cl)cc1 (configuration not stated)	22.6%	?	-0.8%	-1.5%[0.501 µM]	-4.7%
CC(C)Cn1cc(NC(=O)Nc2cccc(C(F)(F)F)c2)c2ccccc2c1=O	·	7.08µM*	-0.1%	?	1.0%
S=C1NC[C@H](c2ccccc2)N1CCCCC1CCCCC1	30.6%	35.5µM*	0.3%	4.4%[12.7 µM]	0.9%
CCOC(=O)N1CCc2c(sc(NCc3cccs3)c2C(=O)Nc2cc(Cl)ccc2OC)C1	·	?	-2.2%	1.12µM*	-7.6%
CCCCCC(=O)Nc1ccc(C(=O)COC(=O)c2ccccn2)cc1	·	?	3.8%	50.1µM*	8.5%
